Screening results: PubChem BioAssay, National Center for Advancing Translational Sciences (NCATS)
Most compounds without a hit are left out; they make up all but 3.4% or so of the library.
Luciferase inh: inhibitors of firefly luciferase | purified firefly luciferase, luminescence, 8 min | 72,000 compounds, 2.2% hits | P08659 | Potency, µM (highest dose often 57.1 µM), most hits filed as inhibitors; active = well fitted inhibition curve with a large enough effect; inconclusive = small, poorly fitted or top-dose-only effect; also: nearly all actives have a fitted effect of over 40% in size
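Firefly luciferase (PKLight detection mix) with 10 uM ATP in pH 7.2 imidazole buffer (KCl, MgCl2, Tween 20, BSA). Compounds tested across a concentration series (qHTS). Luminescence read after 8 min at ambient temperature.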
GBA activity: modulators of human glucocerebrosidase; purified enzyme, resorufin glucoside fluorescence (screen aimed at inhibitors), 20 min; Potency, µM; 48,000 compounds, 1.1% hits; AID 360; in the data active = potency below about 15 µM; inconclusive = mostly about 16 µM to 33 µM;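 also: the screen sought inhibitors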
Target sequence (P04062 whole entry, looked up): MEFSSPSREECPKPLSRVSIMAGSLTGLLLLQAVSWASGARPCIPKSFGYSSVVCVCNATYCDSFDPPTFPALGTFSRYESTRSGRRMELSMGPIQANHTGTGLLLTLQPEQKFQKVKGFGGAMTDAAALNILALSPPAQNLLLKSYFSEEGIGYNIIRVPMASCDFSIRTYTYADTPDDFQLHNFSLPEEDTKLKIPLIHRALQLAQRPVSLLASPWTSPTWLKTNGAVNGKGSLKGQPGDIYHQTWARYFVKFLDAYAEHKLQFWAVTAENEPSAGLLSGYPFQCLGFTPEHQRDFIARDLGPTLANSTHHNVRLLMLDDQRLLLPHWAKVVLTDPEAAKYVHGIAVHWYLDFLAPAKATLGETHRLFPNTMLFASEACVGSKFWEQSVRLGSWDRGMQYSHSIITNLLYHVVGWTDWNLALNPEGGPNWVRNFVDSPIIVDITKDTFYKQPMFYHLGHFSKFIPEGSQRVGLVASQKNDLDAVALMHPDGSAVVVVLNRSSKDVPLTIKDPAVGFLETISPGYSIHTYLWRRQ
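Wild-type enzyme at 0.2 nM final in 50mM citric acid/KH2PO4, 10mM sodium taurocholate, 0.01% tween-20, pH 5.9, with resorufin beta-D-glucopyranoside at 30 uM final. Compounds titrated, 20 min at RT, red fluorescence read; AC50 from titration.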
PK Bst: alters activity of Bacillus stearothermophilus pyruvate kinase; purified pyruvate kinase, luminescence ATP production; ribose 5-phosphate activator present at AC10; AID 361; Potency, µM; 51,000 compounds, 1.2% hits; in the data active = potency below about 11 µM; inconclusive = mostly about 12 µM to 25 µM;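 the screen sought inhibitors and activators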
A number is an active result; . = inactive; ? = inconclusive; / = not tested or not shown; ! = a repeat was not active; [ ] = remark or other dose.

SMILES	Luciferase inh	GBA activity	PK Bst
O=c1c(-c2ccc(O)cc2)coc2cc(O)cc(O)c12	.	/	/
CCC(=O)OCN1C(=O)C=CC1=O	.[11.4 µM]	/	/
FC(F)(F)c1ccccc1-c1nccc(-n2ccnc2)n1	.[2.29 µM]	/	/
CCCCC(=O)Nc1cccc(NC(=O)c2ccc3c(c2)OCO3)c1	?	/	.
CS(=O)(=O)Nc1cccc(-c2nccc(-n3ccnc3)n2)c1	.[2.29 µM]	/	/
Cc1nc2cnc(Oc3ccccc3)nc2n(Cc2cccs2)c1=O	.[11.4 µM]	/	/
CN(C(=O)c1ccccc1)c1nc2ccccc2s1	6.3µM	.	8.5
COc1ccc(-n2c(=O)c(-c3cccs3)nc3cnc(N4CCN(C)CC4)nc32)cc1	.[11.4 µM]	/	/
c1ccc2c(c1)C(=Nc1ccc(N=C3c4ccccc4-c4ccccc43)cc1)c1ccccc1-2	.[11.4 µM]	/	/
CS(=O)(=O)NC1CCN(Cc2ccccc2)CC1	.	.	.
c1ccc2c(CSCc3cccc4ccccc34)cccc2c1	.[11.4 µM]	/	/
O=C(c1ccco1)N1CCC2(CCN(Cc3ccncc3)CC2)CC1	.[11.4 µM]	/	/
CCn1c(-c2c[nH]c3ccccc23)n[nH]c1=S	.	11	/
COc1ccc(Oc2ncc3nc(C)c(=O)n(C[C@H]4CCCO4)c3n2)cc1	.[11.4 µM]	/	/
O=C(O)CCCSc1nc2ccccc2s1	.[11.4 µM]	/	/
CN(C)C(=O)c1ccc(-c2ccc3ncnc(N4CCC(C(=O)O)CC4)c3c2)cc1	.[2.29 µM]	/	/
Cn1nnc(NC(=O)c2cccc(F)c2)n1	.	.	.
O=C(O)c1cc(/C=N\O)ccc1OCc1ccccc1	.	.	.
CCCCOC(=O)CSc1nc(N)c(C#N)c(-c2ccc(OCC)cc2)c1C#N	.	.	.
Cc1ccc(C(=O)Nc2nnn(C)n2)cc1	25.1µM	.	/
CS(=O)(=O)c1sc2nc(-c3cccs3)cc(-c3ccccc3)c2c1N	.	.	.
O=C(/C=C/Nc1ccccc1Br)c1ccccn1	0.1µM	/	/
COC(=O)C1=C(C)NC(C)=C([N+](=O)[O-])[C@H]1c1ccccc1C(F)(F)F	.	/	/
Cn1c(=O)c(-c2cc(F)cc(F)c2)nc2cnc(Oc3ccccc3)nc21	.[11.4 µM]	/	/
CCCn1c(=O)c(C(=O)Nc2ccccc2C(=O)OC)c(O)c2ccccc21	.	14.5	.
SMILES	Luciferase inh	GBA activity	PK Bst
O=C(Nc1ccc(-c2nc3cccnc3s2)cc1)c1ccc(Br)o1	.	/	/
COc1ccc(O)c(-c2cc(-c3cccs3)[nH]n2)c1	15.8µM	.	?
Cn1cccc1C(=O)N1CCC2(CC1)CCN(C(c1ccccc1)c1ccccc1)CC2	.[11.4 µM]	/	/
CCn1nc(C(=O)OCC(=O)c2cc(C)n(Cc3cccs3)c2C)c2ccccc2c1=O	.	.	/
c1cc2c(cc1Nc1nc(-c3ccc4c(c3)OCO4)cs1)OCCO2	13µM	.	?
COc1cc(/C=N/O)ccc1OCc1ccc(C(=O)O)cc1	0.316µM	/	0.388
COc1cc(OC)cc(C(=O)N2CCN(C(=O)COc3ccc4ccccc4c3)CC2)c1	10µM	.	?
CC(C)(C)NC(=O)C(c1ccncc1)N(C(=O)c1csnn1)C1CC1 (stereo not drawn)	?	/	9.1
Cc1ccc2oc(-c3ccc(NC(=O)c4cccnc4)cc3)nc2c1	.	.	/
O=S(=O)(c1ccccc1)N1CCC[C@@]2(CCN(Cc3nccs3)C2)C1	.[11.4 µM]	/	/
CN1C[C@@H](C(=O)N[C@]2(C)O[C@]3(O)[C@H]4CCCN4C(=O)[C@H](Cc4ccccc4)N3C2=O)C[C@H]2c3cccc4[nH]cc(c34)C[C@@H]21	.	/	/
O=C(Nc1cccnc1)c1cccc(NC(=O)c2ccco2)c1	.	/	/
Cn1ccnc1SCc1cn2cc(Br)ccc2n1	16µM	/	.
Cn1nnc(-c2ccc(OCc3ccccc3F)cc2)n1	25µM	.	.
COc1nc(-c2ccccc2)cc(-c2ccc(OC)c(OC)c2)n1	.	/	/
CC(=O)NCC(=O)N[C@H](CCC(=O)O)C(=O)O	.	/	/
Nc1nc(N)nc(CCCc2nc(N)nc(N)n2)n1	.[11.4 µM]	/	/
O=C(COc1ccc2oc(-c3ccccc3)cc(=O)c2c1)NCc1ccco1	7.94µM	.	4.1
Clc1cc(Cl)c(OCc2nc(-c3ccccn3)no2)cc1Cl	13µM	.	.
CC(C)(C)OC(=O)[C@H]([C@@H]1N[C@@H](C(=O)O)C(C)(C)S1)N1C(=O)c2ccccc2C1=O	.[11.4 µM]	/	/
CCCn1cnc2c(c1=O)c1nc3ccccc3nc1n2CCc1ccccc1	.	7	.
CCCCNc1cc(C)nc(NCc2ccccc2)n1	.	6.3	.
CN(C)c1ccc(NC(=O)c2sc(SCC(=O)Nc3nccs3)nc2N)cc1	3.98µM	/	10
CC1CN(S(=O)(=O)c2ccccc2)CC(C)O1 (stereo not drawn)	.	.	.
Cc1nn2cc(-c3ccccc3)nc2s1	10µM	.	?
SMILES	Luciferase inh	GBA activity	PK Bst
COc1ccc2c(c1)N(CC[C@H]1CCCCN1C)c1ccccc1S2	.[11.4 µM]	/	/
Cc1cccc(CNc2ncncc2-c2ccccc2CN(C)C)c1	.[2.29 µM]	/	/
Cc1ccc2nc(-c3cccc(S(=O)(=O)N(C)C)c3)cn2c1	12.6µM	.	.
O=C1C2[C@@H](c3ccccc3)N[C@@H](c3ccccc3)C1[C@H](c1ccccc1)N[C@H]2c1ccccc1	.[11.4 µM]	/	/
Cc1noc(C)c1S(=O)(=O)Nc1ccc(C(=O)NC2CCCCC2)cc1	.	4.1	.
O=C(c1cccc(F)c1)N1CCC[C@@]2(CCN(c3ccccc3)C2)C1	.[11.4 µM]	/	/
CCOC(=O)C1=C(N)Oc2ccc(Br)cc2[C@@H]1[C@@H](C#N)C(=O)OCC	.	/	/
CCOc1ccc(NC(=O)c2cccc3c2C(=O)N(Cc2cccnc2)C3)cc1	4µM	.	4.2
NCc1ccc(-c2nc3ccccc3o2)cc1	.	.	.
Cn1c(=O)c(-c2cc(F)cc(F)c2)nc2cnc(Nc3ccccc3)nc21	.[11.4 µM]	/	/
Cc1ccnc(Nc2nc3ccccc3o2)n1	6.3µM	/	/
Cc1ccc(NC(=O)c2ccc(NS(=O)(=O)c3c(C)noc3C)cc2)cc1C	.	11	.
CCOc1ccc(-c2cc(CCCC(=O)N3CCN(c4ccc(OC)cc4)CC3)no2)cc1	.	/	/
CC[N+](C)(CC)CCN1C(=O)c2ccccc2S1(=O)=O	.[11.4 µM]	/	/
CC(=O)n1c2ccccc2c2c(C#N)c(N3CCCCC3)sc21	.	.	.
COc1ccc(Oc2ncc3ncc(=O)n(CCC#N)c3n2)cc1	.[11.4 µM]	/	/
O=C(COC(=O)C1CCC1)NCc1ccccc1Cl	16µM	.	.
COc1ccc(C(c2sc3ncnn3c2O)N2CCN(c3ccccc3F)CC2)cc1OC (stereo not drawn)	10µM	/	/
CC(=O)N1CCC2(CC1)CN(Cc1ccc(C#N)cc1)C2	.[11.4 µM]	/	/
COC(=O)c1sccc1NC(=O)Cn1nnc(-c2ccc(C)cc2)n1	.	15.2	.
O=C(CN1CCN(c2nc(-c3ccc(F)cc3)cs2)CC1)Nc1ccc2c(c1)OCO2	.	.	.
Cc1occc1C(=O)Nc1ccc2c(c1)OCO2	?	.	.
CCN(CC)CCCOc1nc(C)nc2c1oc1ccccc12	.	.	.
C=CC[C@@H]1C=C[C@H](O/N=C(\C)CCN2CCCCc3nc(C)c(C)cc32)[C@H](CO)O1	.[11.4 µM]	/	/
N[C@H](Cc1ccc(F)cc1)C(=O)O	.	/	/
CNC(=O)c1cc2c(cn1)[nH]c1ccccc12	25.1µM!	/	/
COc1ccc(NC(=O)CS(=O)CC(=O)Nc2cc(Cl)ccc2OC)cc1 (stereo not drawn)	.	/	.
NS(=O)(=O)c1nc(S(=O)(=O)O)c2[nH]cnc2n1	.[11.4 µM]	/	/
COc1cccc(OC)c1C(=O)Nc1ccc(N2CCN(S(C)(=O)=O)CC2)cc1	.	.	.
Cc1cc(C(=O)Nc2ccc3c(c2)OCO3)cs1	15.8µM	.	.
